From PubChem BioAssay
Hits are enriched below; roughly 2.3% of the tested compounds scored in any of these assays.
NTR1 agonist: agonists of human neurotensin receptor NTR1; AID 493036; activation, % at 20 µM; NTR1-U2OS beta-arrestin-GFP spot imaging, agonist mode; P30989; 330,000 compounds, 0.17% hits;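 active means activation at or above 40% of the spot to cytoplasm intensity ratio, with at least 20 cells analyzed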
Target sequence (P30989 whole entry, looked up): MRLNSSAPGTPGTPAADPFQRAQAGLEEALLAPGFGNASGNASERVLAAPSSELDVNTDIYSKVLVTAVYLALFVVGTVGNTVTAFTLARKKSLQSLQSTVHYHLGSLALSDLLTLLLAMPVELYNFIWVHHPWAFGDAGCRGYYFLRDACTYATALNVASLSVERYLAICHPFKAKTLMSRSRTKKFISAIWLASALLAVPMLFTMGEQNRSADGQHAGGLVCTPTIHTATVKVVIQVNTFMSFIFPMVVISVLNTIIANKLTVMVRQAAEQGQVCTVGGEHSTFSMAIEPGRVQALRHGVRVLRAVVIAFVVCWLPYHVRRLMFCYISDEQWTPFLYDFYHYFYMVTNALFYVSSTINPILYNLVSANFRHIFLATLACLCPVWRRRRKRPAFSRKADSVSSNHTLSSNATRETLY
B2AR ag: human beta-2 adrenergic receptor agonism by FAP; Am2.2-beta2AR cells, FAP receptor internalization, flow cytometry; response, % (concentration not given with the values); 340,000 compounds, 0.43% hits; AID 504454;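 active means response above a set limit, near 3 SD of response in nonfluorescent compounds, cut at about 42% in these data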
ABHD5 PLIN5 PPI: ABHD5-PLIN5 protein interaction inhibition; Q00G26+Q8WTS1; Split G. princeps luciferase complementation, luminescence, 4 h; inhibition, % at 4 µM; 360,000 compounds, 0.78% hits; AID 602281;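 active means inhibition above the mean inhibition across every tested compound plus 3 SD, cut at about 22% in these data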
m5-HT2A agonist: activates the mouse 5-HT2A serotonin receptor; P35363; activation, % at 7.6 µM; 360,000 compounds, 0.66% hits; CHO-K1 mHTR2A beta-arrestin complementation, luminescence; percent of 30 µM serotonin response;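 active means activation above a run cutoff, the mean activation of all tested compounds plus 3 SD, cut at about 14% in these data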
Granule exo inh: blocks lytic granule exocytosis; AID 651702; TALL-104 LAMP-1 surface exposure, flow cytometry; cells stimulated with thapsigargin and PMA; inhibition, % at 10 µM; 360,000 compounds, 0.66% hits;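 active means inhibition above about 55%, limit read from the data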
MOR ag counter: OPRM1 agonism in mouse HTR2A counterscreen; shares compounds with m5-HT2A agonist; U2OS OPRM1 beta-arrestin PathHunter, luminescence; DMSO 0%, DAMGO 9.3 µM 100%; activation, % at 9.3 µM; 2,300 compounds, 5.3% hits; AID 624380;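 active means mean activation above the mean of DMSO-only wells plus 3 SD, cut at about 0.5% in these data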
HTR2A ag conf: confirmation of mouse HTR2A serotonin receptor agonists | 2,300 compounds, 19% hits | CHO-K1 PathHunter beta-arrestin recruitment, luminescence; DMSO 0%, 30 µM serotonin 100% | activation, % at 7.6 µM | AID 624381 | shares compounds with m5-HT2A agonist;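 active means mean activation across triplicates above the hit threshold derived in the original primary screen, cut at about 15% in these data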
Large screens that a line does not name were inactive (follow-up assays come after a bar, where shown).

O=C(NCCCNC(=O)c1ccco1)c1ccc(F)cc1	none
COc1cccc(CNC(=O)c2nnn(CC(=O)Nc3cccc(C)c3)c2N)c1	m5-HT2A agonist 18 | MOR ag counter inactive | HTR2A ag conf inactive
C[C@H](CO)N1C[C@H](C)[C@H](CN(C)Cc2cncnc2)Oc2cc(Br)ccc2S1(=O)=O	m5-HT2A agonist 18 (no result: NTR1 agonist, B2AR ag) | MOR ag counter inactive | HTR2A ag conf inactive
N/N=C/C(=N\Nc1ccc(Cl)cc1)C(=O)c1ccncc1	none
CN(Cc1ccccc1)CC1CCCN(CCc2ccccc2F)C1 (configuration not stated)	none
C[C@H]1CCCCO[C@H](CN(C)Cc2ccccc2)[C@@H](C)CN([C@@H](C)CO)C(=O)c2cc(NC(=O)CCC(F)(F)F)ccc2O1	m5-HT2A agonist 23 (no result: NTR1 agonist, B2AR ag) | MOR ag counter inactive | HTR2A ag conf inactive
Cn1c2c(c3ccccc31)CCN(CCCCN1CCN(c3ccccc3)CC1)C2=O	m5-HT2A agonist 21 (no result: NTR1 agonist) | MOR ag counter inactive | HTR2A ag conf 40
CC(=O)CN1C(=O)NC(c2ccccc2)(c2ccccc2)C1=O	none
C#CCOCCOCCOCCNc1nc(N2CCN(C(=O)[C@H](Cc3ccc(O)cc3)n3cc([C@@H](N)C(C)CC)nn3)CC2)nc(N2CCN(C(=O)[C@H](CCCCN)n3cc([C@@H](N)CC(C)C)nn3)CC2)n1 (some centres not stated)	none (no result: B2AR ag, ABHD5 PLIN5 PPI, m5-HT2A agonist, Granule exo inh)
O=C(O)c1ccc(NC(=O)c2cccc(S(=O)(=O)Nc3ccc(C(=O)O)cc3)c2)cc1	m5-HT2A agonist 16 | MOR ag counter inactive | HTR2A ag conf inactive
COC/C=C/C1=CC2=CC(=O)C(C)(OC(=O)c3ccco3)C(=O)C2=CO1 (configuration not stated)	none (no result: B2AR ag, ABHD5 PLIN5 PPI, m5-HT2A agonist, Granule exo inh)
COCCN(CCOC)C(=O)c1ccc(CSc2nc3ccccc3s2)cc1	none
Cc1cc(N2CCN(c3nc4ccccc4s3)CC2)n2ncnc2n1	m5-HT2A agonist 22 | MOR ag counter inactive | HTR2A ag conf inactive
Cc1noc(C)c1S(=O)(=O)N(C)C[C@H]1Oc2c(NC(=O)Nc3ccc(C(F)(F)F)cc3)cccc2C(=O)N([C@H](C)CO)C[C@@H]1C	none
COc1ccccc1N1CCN(C(=O)C(C)CS(=O)(=O)c2ccc3c(c2)NC(=O)CS3)CC1 (configuration not stated)	none
Cc1oc(-c2ccc(Cl)cc2)nc1CS(=O)CC(=O)NCCCN1CCCC(C)C1 (configuration not stated)	m5-HT2A agonist 17 | MOR ag counter inactive | HTR2A ag conf inactive
O=c1ccc(N=Nc2ccccc2)ccc1O	none (no result: NTR1 agonist)
CC(C)n1c(SCC(=O)Nc2nncs2)nnc1-c1ccco1	none (no result: B2AR ag, ABHD5 PLIN5 PPI, m5-HT2A agonist, Granule exo inh)
COc1cc(C2N(c3ccc(Cl)cc3)C(=O)C3CCCN32)cc(OC)c1OC (configuration not stated)	none
CCCCn1c(N)c(N(CCC(C)C)C(=O)c2ccc([N+](=O)[O-])s2)c(=O)[nH]c1=O	m5-HT2A agonist 19 | MOR ag counter inactive | HTR2A ag conf inactive
CCc1cccc(NC(=O)c2cccc3c2C(=O)N(CC2CCCO2)C3)c1 (configuration not stated)	none
COc1ccc(N2CCN(c3cc(=O)n(Cc4ccc(F)cc4)c(=O)[nH]3)CC2)cc1	m5-HT2A agonist 16 | MOR ag counter inactive | HTR2A ag conf inactive
CCSc1ccc([C@@H]2[C@H]3C(=O)N(C)C(=O)[C@H]3[C@]3(C(=O)OC)CCCCN23)cc1	m5-HT2A agonist 17 | MOR ag counter inactive | HTR2A ag conf inactive
N#C/C(=C\c1ccccc1)C(=O)NC1CC1	none
COc1ccc(-c2cccc(NS(=O)(=O)c3cccc([N+](=O)[O-])c3)c2)nn1	m5-HT2A agonist 17 | MOR ag counter inactive | HTR2A ag conf inactive
COC(=O)C1=C(C)N(Cc2ccco2)C(=O)N[C@@H]1c1cccc(C(F)(F)F)c1	none (no result: ABHD5 PLIN5 PPI, m5-HT2A agonist, Granule exo inh)
COC(=O)c1ccc(/C=N/NC(=O)CC(=O)NC2CCCCC2)cc1	none
COc1cc(C)nc(Oc2ccc(=O)n(C)n2)n1	m5-HT2A agonist 15 (no result: NTR1 agonist) | MOR ag counter inactive | HTR2A ag conf inactive
O=C(Nc1ccccc1)Nc1ccc2ccccc2n1	m5-HT2A agonist 16 | MOR ag counter inactive | HTR2A ag conf inactive
Cc1[nH]c2ccccc2c1C(=O)COC(=O)C1CC(O)CN1S(=O)(=O)c1ccc(Cl)cc1 (configuration not stated)	m5-HT2A agonist 15 | MOR ag counter inactive | HTR2A ag conf inactive
C/C(=N\Nc1cc(-c2ccccc2)nc(-c2ccccc2)n1)c1ccc(O)c(C)c1	none
Cc1cccc(Nc2cc(C)nc3ccccc23)c1	none
CN1CCN(CCCN2c3ccccc3Sc3ccc(Cl)cc32)CC1	none
Cc1cnc(CN(C)C(=O)C2CCC(=O)N(CCc3ccccc3)C2)[nH]1 (configuration not stated)	m5-HT2A agonist 20 | MOR ag counter inactive | HTR2A ag conf inactive
CCOc1ccc(-n2c(C)nc(O)c2N=Nc2ccccc2)cc1	none
CN(C)c1ccc(CNCCC(Cc2ccccc2)c2ccco2)cc1 (configuration not stated)	none
Oc1ccc(C(c2nnnn2CCc2ccccc2)N2CCN(c3nc4ccccc4s3)CC2)cc1 (configuration not stated)	m5-HT2A agonist 22 | MOR ag counter inactive | HTR2A ag conf inactive
CCc1ccc(OCCCC(=O)Nc2ccc(S(=O)(=O)Nc3cc(C)nc(C)n3)cc2)cc1	m5-HT2A agonist 15 | MOR ag counter inactive | HTR2A ag conf inactive
CCOc1ccc(-n2nc3c(Cl)nnc(C)c3c2C)cc1	none
O=C(CCS(=O)(=O)c1ccccc1)OCC(=O)N1CCN(S(=O)(=O)c2ccc(Cl)cc2)CC1	none
Cc1sc(-c2ccccn2)nc1OC(=O)c1ccc(F)cc1F	m5-HT2A agonist 15 (no result: NTR1 agonist) | MOR ag counter inactive | HTR2A ag conf inactive
O=C(N/N=C/c1ccccc1Cl)C1CC1	m5-HT2A agonist 15 | MOR ag counter inactive | HTR2A ag conf inactive
Fc1ccc(N2CCN(Cc3c[nH]c4ccccc34)CC2)cc1	none (no result: B2AR ag, ABHD5 PLIN5 PPI, m5-HT2A agonist, Granule exo inh)
Fc1cccc(F)c1/C=N/Nc1ccccn1	m5-HT2A agonist 14 | MOR ag counter inactive | HTR2A ag conf inactive
CCN(CC)S(=O)(=O)c1ccc2nnn(O)c2c1	none
CCOC(=O)c1cc2cc(OC)ccc2n1C1CCN(CCc2ccccc2)CC1	m5-HT2A agonist 20 (no result: NTR1 agonist, B2AR ag) | MOR ag counter inactive | HTR2A ag conf inactive
O=C(Nc1n[nH]c(=S)s1)c1ccc2ccccc2c1	m5-HT2A agonist 18 | MOR ag counter inactive | HTR2A ag conf inactive
CC1CCCCC1NC(=O)COc1ccccc1C#N (configuration not stated)	none
Cc1cc(C)n(C2CC(=O)N(c3ccc(Cl)c(Cl)c3)C2=O)n1 (configuration not stated)	none
